TRHR PAM – allosterically enhances the human TRH receptor. P34981. TRHR cells, fluo-8 calcium fluorescence, EC20 TRH enhancement. enhancement, % at 2 µM. hit rate 0.66% among 360,000; in the data active = enhancement above about 30%; also: 0% is about no effect
Target sequence (P34981 whole entry, looked up): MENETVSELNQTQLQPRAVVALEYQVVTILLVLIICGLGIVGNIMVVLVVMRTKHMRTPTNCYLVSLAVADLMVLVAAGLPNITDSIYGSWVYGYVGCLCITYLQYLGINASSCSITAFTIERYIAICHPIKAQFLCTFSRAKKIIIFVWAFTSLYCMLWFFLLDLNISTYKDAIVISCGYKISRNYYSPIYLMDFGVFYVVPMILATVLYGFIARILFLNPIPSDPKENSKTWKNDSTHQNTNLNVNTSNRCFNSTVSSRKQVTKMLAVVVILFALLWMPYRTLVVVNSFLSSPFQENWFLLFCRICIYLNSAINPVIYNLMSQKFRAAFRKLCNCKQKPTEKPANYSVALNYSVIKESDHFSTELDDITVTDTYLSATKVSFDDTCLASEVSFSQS
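Enhancer read-out: after compound pinning and an initial kinetic agonist-mode read, an EC20 of TRH (10 nM final) was injected and fluo-8 calcium signal (Ex 480/Em 530) followed at 1 s/cycle for 100 cycles in TRHR-expressing cells.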
D1 agonist – activates the human D1 dopamine receptor; P21728; HEK293 T-REx D1 cells, calcium flux, agonist mode; activation, % at 2 µM; hit rate 1% among 360,000; AID 504660; also: 0% is about no effect
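Inducible HEK293 T-REx D1 cells, force-coupled to calcium signalling, were plated at 4000 cells/well with tetracycline and held overnight at 30 C. After no-wash calcium dye loading, compound-evoked calcium rise over 180 s flagged agonists.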
D1 antag – human D1 dopamine receptor antagonism. P21728. HEK293 TREx D1 cells, calcium flux, dopamine EC80; active compounds read low. activity change, negative = inhibition, % at 10 µM. hit rate 3.2% among 360,000. AID 504652; in the data active = activity change below about -30%; also: % is scaled to controls: 0 for no effect and ±100 for the full control effect
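Tetracycline-induced HEK293 Trex D1 cells, force-coupled to calcium, dye-loaded; compounds added and read 180 s, then EC80 dopamine added and calcium flux tracked kinetically another 180 s.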
TRHR agonist – agonists of human TRH receptor; P34981; TRHR cells, calcium flux fluo-8, FDSS agonist mode; activation, % at 2 µM; hit rate 0.18% among 360,000; AID 493084; also: 0% is about no effect
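In this calcium-flux screen, cells bearing human TRHR are dye-loaded with fluo-8, baselined for 10 cycles, then exposed to library compounds; positive kinetic calcium responses during the agonist phase mark hits, with TRH as control.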
D1 potentiator – potentiators of human D1 dopamine receptor | HEK293 TREx D1 cells, calcium flux, dopamine EC20 potentiation | hit rate 0.036% among 360,000 | potentiation, % at 10 µM; in the data active = potentiation above about 30%; also: 0% is about no effect
Numbers without * were called inactive. A selection: hits, their analogues and other compounds. The true share with any hit is near 4.7%. Rule as the data show it, unless noted: active = activation above about 30%; inactive = the rest.

What do the screens show for `Cc1ccc(NC(=O)CSCC(=O)N(C)CC(=O)Nc2ccccc2C(F)(F)F)cc1`?
TRHR PAM: 3.2; D1 agonist: 2.4; D1 antag: -3.6; TRHR agonist: -0.7; D1 potentiator: -2.1

What do the screens show for `CCOC(=O)c1ccccc1NC(=O)c1cc2ccc3cccnc3c2[nH]1`?
TRHR PAM: -7.8; D1 agonist: 5.4; D1 antag: -4.9; TRHR agonist: 1.0; D1 potentiator: -1.1

Results for Cc1cccc(C2(c3cccc(C)c3)CC2C(=O)Nc2ccc([N+](=O)[O-])cc2O)c1 (stereo not given) ?
TRHR PAM: -5.6; D1 agonist: 12.1; D1 antag: -33.3*; TRHR agonist: 0.2; D1 potentiator: -5.2

What do the screens show for `CCOC(=O)c1sc2ncn(CC(=O)Nc3cc(C)on3)c(=O)c2c1C`?
TRHR PAM: -9.3; D1 agonist: 1.2; D1 antag: -3.2; TRHR agonist: 0.3; D1 potentiator: -1.4

Results for CCOC(=O)C1=C(COC(=O)/C=C/c2ccco2)NC(=O)NC1C (stereo not given) ?
TRHR PAM: 3.1; D1 agonist: 4.0; D1 antag: 20.1; TRHR agonist: -0.4; D1 potentiator: -7.8

Results for CCc1ccc(C(=O)c2cn(CC(=O)Nc3cccc(OC)c3)c3ccc(OC)cc3c2=O)cc1 ?
TRHR PAM: 6.9; D1 agonist: 6.8; D1 antag: 15.5; TRHR agonist: 2.0; D1 potentiator: 0.8

What do the screens show for `CC(C)(C)c1ccc(OCCCNCc2ccccc2)cc1`?
TRHR PAM: -1.0; D1 agonist: 60.9*; D1 antag: 26.0; TRHR agonist: 1.3; D1 potentiator: 4.8

How did O=C(COc1ccc(Br)cc1Cl)NNC(=O)c1ccccc1 do in these assays?
TRHR PAM: 3.3; D1 agonist: 1.2; D1 antag: 4.6; TRHR agonist: 1.2; D1 potentiator: -5.6

How did COc1ccc(-c2cc(C(F)(F)F)c(C#N)c(SCC(=O)Nc3ccccc3C#N)n2)cc1 do in these assays?
TRHR PAM: -7.4; D1 agonist: 59.9*; D1 antag: 4.4; TRHR agonist: 13.8; D1 potentiator: 0.8

How did Cc1csc2nc(-c3cccc(NC(=O)c4c(F)cccc4F)c3)cn12 do in these assays?
TRHR PAM: 0.0; D1 agonist: -1.1; D1 antag: 17.2; TRHR agonist: 0.6; D1 potentiator: 2.9

What do the screens show for `COc1cc(CC(=O)OCC(=O)NCC(C)C)cc(OC)c1OC`?
TRHR PAM: -1.2; D1 agonist: 8.7; D1 antag: -32.5*; TRHR agonist: 2.4; D1 potentiator: -3.4

Results for O=C(Nc1ccc(Br)cc1F)c1ccc2nsnc2c1 ?
TRHR PAM: 1.9; D1 agonist: 3.7; D1 antag: -33.1*; TRHR agonist: 1.4; D1 potentiator: -4.3

How did Cc1cc(C)c2ccc3c(C)c(C)nc3c2[nH]1 do in these assays?
TRHR PAM: 7.7; D1 agonist: 5.0; D1 antag: -46.7*; TRHR agonist: -1.0; D1 potentiator: -4.2

How did Cc1ccc(NC(=O)c2sc3nc[nH]c(=O)c3c2C)c(C)c1 do in these assays?
TRHR PAM: 0.1; D1 agonist: 7.8; D1 antag: -47.9*; TRHR agonist: 0.0; D1 potentiator: -11.9

What do the screens show for `CCCc1cc(C(=O)N2CCCC(N3CCN(c4ccccc4C)CC3)C2)n(C)n1` (stereo not given)?
TRHR PAM: -4.5; D1 agonist: 1.9; D1 antag: 5.8; TRHR agonist: -0.2; D1 potentiator: -9.3

How did CCCn1c(N)c(C(=O)CSc2nc(N)cc(=O)[nH]2)c(=O)n(C)c1=O do in these assays?
TRHR PAM: 6.7; D1 agonist: 1.6; D1 antag: -0.9; TRHR agonist: 0.5; D1 potentiator: 12.7

Results for Cc1ccc(NC(=O)CC2=NC(=O)C(CC(=O)Nc3ccccc3F)S2)cc1 (stereo not given) ?
TRHR PAM: 3.4; D1 agonist: 0.7; D1 antag: -49.8*; TRHR agonist: 0.3; D1 potentiator: -4.8

Results for O=S(=O)(Nc1ccc2c(c1)OCO2)c1ccc(Cl)cc1F ?
TRHR PAM: -0.8; D1 agonist: 0.2; D1 antag: 3.6; TRHR agonist: -0.7; D1 potentiator: -8.9

Results for Cc1ccc2c(c1)c1c(c(=O)n(-c3ccccc3C)c(=O)n1Cc1ccccc1F)n2C ?
TRHR PAM: -2.2; D1 agonist: 3.1; D1 antag: 1.3; TRHR agonist: 0.4; D1 potentiator: -1.1

What do the screens show for `NC(=O)c1ccc(N2CCN(S(=O)(=O)c3ccccc3)CC2)c([N+](=O)[O-])c1`?
TRHR PAM: 14.7; D1 agonist: 12.3; D1 antag: -40.4*; TRHR agonist: 0.3; D1 potentiator: 0.8

What do the screens show for `O=[N+]([O-])c1cc(-n2cnnn2)ccc1N1CCC(Cc2ccccc2)CC1`?
TRHR PAM: 7.7; D1 agonist: -1.0; D1 antag: -35.1*; TRHR agonist: -0.1; D1 potentiator: -2.6

Results for CC(=O)c1ccc(N(CC(=O)NC2CCCC2)C(=O)CCC(=O)Nc2cc(C)on2)cc1 ?
TRHR PAM: -2.1; D1 agonist: 0.8; D1 antag: -36.4*; TRHR agonist: 0.6; D1 potentiator: -7.1

What do the screens show for `CC(=O)c1c(O)cc(O)c(C(C)=O)c1O`?
TRHR PAM: -5.0; D1 agonist: 2.5; D1 antag: -45.3*; TRHR agonist: 1.2; D1 potentiator: -6.6

How did CCCNCC(O)COc1ccccc1C(=O)CCc1ccccc1 (stereo not given) do in these assays?
TRHR PAM: -8.8; D1 antag: -51.9*; TRHR agonist: 1.5

How did O=C(CSc1nnc(COc2ccccc2)o1)Nc1ccc(F)cc1 do in these assays?
TRHR PAM: 4.4; D1 agonist: 26.3; D1 antag: -11.5; TRHR agonist: -1.5

How did COc1cccc(N2C(=O)C(CC(=O)Nc3cccc(F)c3)N(C(C)C)C2=O)c1 (stereo not given) do in these assays?
TRHR PAM: -7.1; D1 agonist: 1.4; D1 antag: 2.9; TRHR agonist: -0.3; D1 potentiator: -1.9

Results for O=C(O)CCCN1C(=O)NC2NC(=O)NC21 (stereo not given) ?
TRHR PAM: 4.3; D1 agonist: 0.6; D1 antag: -31.4*; TRHR agonist: -0.7; D1 potentiator: -5.2

What do the screens show for `COc1cccc(CNC(=O)CN2C(=O)CSc3c2c(C)nn3-c2ccccc2)c1OC`?
TRHR PAM: -3.2; D1 agonist: 0.1; D1 antag: -2.9; TRHR agonist: -0.2; D1 potentiator: -1.5

What do the screens show for `COc1cc(C(=O)NCC(=O)NCCN2C(=O)S/C(=C\c3ccccc3Cl)C2=O)cc(OC)c1OC`?
TRHR PAM: 30.7*; D1 agonist: -0.3; D1 antag: 2.9; TRHR agonist: -0.3; D1 potentiator: -4.0

Bioassay records: PubChem, National Center for Advancing Translational Sciences (NCATS)
